Shown is part of a subset that was picked to be rich in hits.
ST2 inh – inhibitors of human ST2 (IL1RL1) binding to IL-33 | Q01638 | AlphaLISA ST2-Fc/biotin-IL-33 interaction, 1 h | inhibition, % for hits at 17 µM | 2.3% of 78,000 active; in the data active = inhibition above about 30%
Target sequence (Q01638 whole entry, looked up): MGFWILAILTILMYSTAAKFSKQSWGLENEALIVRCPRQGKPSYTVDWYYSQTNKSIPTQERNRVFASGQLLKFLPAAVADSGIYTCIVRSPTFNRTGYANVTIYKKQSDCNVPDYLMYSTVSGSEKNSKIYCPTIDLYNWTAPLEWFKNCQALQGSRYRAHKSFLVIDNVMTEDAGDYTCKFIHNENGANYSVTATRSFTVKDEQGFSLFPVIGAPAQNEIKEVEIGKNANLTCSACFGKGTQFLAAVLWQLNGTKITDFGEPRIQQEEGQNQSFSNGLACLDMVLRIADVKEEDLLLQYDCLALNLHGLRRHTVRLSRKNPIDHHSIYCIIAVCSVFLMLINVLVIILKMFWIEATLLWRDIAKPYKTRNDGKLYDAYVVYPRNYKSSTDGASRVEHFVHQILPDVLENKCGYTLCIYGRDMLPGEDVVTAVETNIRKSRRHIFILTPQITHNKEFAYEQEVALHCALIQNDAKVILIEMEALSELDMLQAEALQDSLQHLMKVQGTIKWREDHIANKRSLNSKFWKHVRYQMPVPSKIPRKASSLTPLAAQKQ
Numbers stand for hits; i = inactive; ! = a repeat was not active.

SMILES | ST2 inh
Cc1ccnc(C(NC(=O)c2ccc(Cn3nnnc3C)cc2)C2CC2)c1 (stereo not drawn) | i
Cc1cc(C)n2c(Br)c(CSc3nncn3-c3ccccc3)nc2n1 | i
COc1cc([N+](=O)[O-])cc(CN2CCN(c3ccccc3F)CC2)c1O | i
CC(=O)c1ccc(N2CN=c3s/c(=C\c4cccc([N+](=O)[O-])c4)c(=O)n3C2)cc1 | i
CC1CCc2c(sc(NC(=O)c3cc(-c4cccs4)on3)c2C(N)=O)C1 (stereo not drawn) | i
CC(=O)Nc1ccc(N=Cc2nc(-c3ccc(Cl)cc3)oc2O)cc1 | 33.0%
Cc1ccc(/C=C2\N=C(c3ccc(I)cc3)OC2=O)o1 | 47%
O=C(c1ccc(CO)o1)N1CCN(C2Cc3ccccc3C2)CC1 | i
O=C1NC(=O)/C(=C\c2ccc(-c3cccc(C(=O)O)c3)o2)S1 | i
O=C1CSC(c2ccc(F)cc2)N1c1cccc(F)c1 (stereo not drawn) | i
COc1ccc2nc(SCc3ccc(C)cc3)[nH]c2c1 | i
COc1ccc(CC(=O)N2CCC(C3(C)NC(=O)N(Cc4ccsc4)C3=O)CC2)cc1OC (stereo not drawn) | i
Cc1ccc(OCCNCCc2ccccc2)c(C)c1 | i
CN1C[C@@H](NC(=O)NC2CCCCC2)C[C@H]1c1nc(-c2ccc3c(c2)OCO3)no1 | i
COc1ccc(S(=O)(=O)NCc2ccc3c(c2)OCO3)c(C)c1C | i
COc1cc(/C=C2/SC(=Nc3ccccc3)NC2=O)cc(Cl)c1O | 42%
CC1(C)CC(=O)C2=C(C1)Nc1sc(C#N)c(N)c1C2c1ccccc1 (stereo not drawn) | 33%
CCOc1ccc(S(=O)(=O)Nc2c(C)cc(C)cc2C)c2cccnc12 | i
COc1cc(/C=C2\Sc3ccccc3C2=O)cc([N+](=O)[O-])c1O | 30%
CC(C)Oc1ccc(C(=O)N2CCN=C2SCc2cccnc2)cc1 | i
O=C(CN1C(=O)S/C(=C\c2ccccc2)C1=O)Nc1nccs1 | i
CC1=C(C(=O)Nc2ccccn2)C(c2cccc([N+](=O)[O-])c2)C2=C(CCCC2=O)N1 (stereo not drawn) | i
Cc1sc2nc3ccc(C(=O)N(C)Cc4ccccc4)cn3c(=O)c2c1C | i
O=C(CCC1CCCN(C(=O)C2(c3ccc(Cl)cc3)CCC2)C1)NC1CC1 (stereo not drawn) | i
O=C(CCS(=O)(=O)c1cccs1)Nc1ccc(C(=O)NC2CCCc3ccccc32)cc1 (stereo not drawn) | i
SMILES | ST2 inh
COc1cccc(C2N(c3cccc(OC)c3)C(=O)C3CCCN32)c1 (stereo not drawn) | i
Cc1cccc(C(=O)Nc2c(-c3cccs3)nc3cc(C)ccn23)c1 | i
CCOC(=O)N1CCN(C(=O)Nc2ccc3nc(C)c(C)nc3c2)CC1 | i
O=C1CCC(C(=O)N2CCC(Cn3cccn3)CC2)CN1CCc1ccccn1 (stereo not drawn) | i
CSc1nc2c(c(=O)[nH]1)C(c1ccc(O)cc1)C1=C(CCCC1=O)N2 (stereo not drawn) | i
CC(=O)Oc1ccc(N2C(=O)C3C4c5ccccc5C(C)(c5ccccc54)C3C2=O)cc1 (stereo not drawn) | i
CCN(CC)S(=O)(=O)c1cccc(C(=O)c2cccc(S(=O)(=O)N(CC)CC)c2)c1 | i
Cc1ccc(S(=O)(=O)N2CCN(c3nc(-c4ccc(C)o4)cs3)CC2)cc1 | 37%
CC1=NN(c2ccc(Br)cc2)C(=O)/C1=C/c1cccs1 | 39%
O=C(NC(Nc1ccc(C(F)(F)F)cc1Cl)C(Cl)(Cl)Cl)c1cccnc1 (stereo not drawn) | 63%
CC(C)(C)CC(=O)Nc1ccccc1[N+](=O)[O-] | i
CCN(CC)c1ccc(C=Nc2cc(Cl)ccc2O)c(O)c1 | i
Cn1c(=O)c2c(-c3ccccc3)n3ncccc3c2n(C)c1=O | i
C=CCSc1nnc2c(n1)OC(c1ccc(OC)cc1OC)N(C(C)=O)c1ccccc1-2 (stereo not drawn) | 30.0%
O=C(Nc1nc(-c2cc3ccccc3oc2=O)cs1)c1cc(=O)c2ccccc2o1 | i
Cc1ccccc1N1CCN(Cc2ccc(Br)s2)CC1 | i
Cc1sc(CN(C)C)c2c1C(=O)c1ccccc1CS2 | i
COc1cc(NS(=O)(=O)c2ccc(NC(=O)Cc3ccccc3)cc2)ncn1 | i
COc1ccc(N2CCN(CCCNC(=O)c3cccn3-c3nnc(N4CCCCC4)s3)CC2)cc1 | 31%
COc1ccccc1/C=C/C1=NC(=C\c2ccc(Cl)cc2Cl)/C(=O)O1 | i
Nc1cc(C(=O)O)ccc1NC1CCCCC1 | 31.0%
COc1cccc2cc(C(=O)NC(C)=O)c(=Nc3cccc(F)c3)oc12 | i
CC(C)Cn1cc(C(=O)NC2CCCC2)c2c3ccccc3n(C)c2c1=O | i
CN1C[C@@H](NC(=O)c2ccc3c(c2)OCO3)C[C@H]1c1nc(-c2ccccc2)no1 | i
O=C(CCc1nnc(CCc2c[nH]c3ccccc23)o1)N1CCC(c2ccccc2Cl)C1 (stereo not drawn) | i
SMILES | ST2 inh
COc1cccc(/C=C2/C(=O)NN(c3ccccc3)C2=O)c1OC | i
O=C(CNS(=O)(=O)c1cccs1)NCc1cccnc1 | 79%
O=C(CSc1ccccn1)N1CCOC(Cc2ccccc2)C1 (stereo not drawn) | i
CCNC(=O)CC1SC(=Nc2ccc(OC)cc2)N(C)C1=O (stereo not drawn) | i
COc1ccc(Br)cc1C1C(C(=O)OC2CCCCC2)=C(C)Nc2nnnn21 (stereo not drawn) | i
CC1(C)Cc2ccccc2-c2nc(-c3ccccc3)oc(=O)c21 | 41%
Cc1nc(SCC(=O)N2CCCC2c2ccccn2)n[nH]1 (stereo not drawn) | i
COC(=O)C1CCN(C(=O)c2cc3c(=O)n4cccc(C)c4nc3n2C)CC1 | i
COc1ccccc1/C=C/C1=NC(=C\c2ccc(Cl)cc2)/C(=O)O1 | i
O=C(c1sc2cc([N+](=O)[O-])ccc2c1Cl)N1CCOCC1 | i
CC(C)(C)C(=O)Nc1ccnn1C1CCN(C(=O)Cn2cccn2)CC1 | i
Cc1ccc(C(=O)N2CCN(c3ccc(F)cc3)CC2)cc1 | i
c1ccc(-c2nnc([C@H]3CCN(Cc4ccco4)C3)o2)cc1 | i
Cc1ccc(F)cc1-n1c(CCCN2CCOCC2)n[nH]c1=O | i
COC(=O)C1C(=O)C2=C(CC1C)NC(C)=C(C(=O)OC(C)C)C2c1ccc(C)s1 (stereo not drawn) | i
COc1ccc(-n2nc(C(=O)NC3CCCC3)c3c4ccccc4n(C)c3c2=O)cc1Cl | i
CCC(C)NC(=O)c1cc2cc3ccc(Cl)cc3nc2o1 (stereo not drawn) | 31%!
COC(=O)c1c[nH]n2c(=O)c(Cc3cccc(C)c3)c(C)nc12 | i
COc1ccc(C2=NN(C(=O)CCC(=O)O)C(c3cc(OC)ccc3OC)C2)cc1 (stereo not drawn) | i
COc1cccc(C(=O)NCc2cccc(CNC(=O)c3cccc(OC)c3)c2)c1 | i
Cc1c(NC(=O)CN2C(=O)c3cccc([N+](=O)[O-])c3C2=O)c(=O)n(-c2ccccc2)n1C | i
CCN(CC)c1ccc(N=Cc2ccccc2O)cc1 | 79%
COc1ccc(/C=C(/NC(=O)c2cccs2)C(=O)NC(C)(C)C)cc1OC | i
O=C(CN1C(=O)/C(=C/c2ccccc2F)Sc2ccccc21)N1CCCC1 | 33%
Cn1cc(C(=O)NC2CCCCCC2)c2c3ccccc3n(C)c2c1=O | i
O=[N+]([O-])c1ccccc1CN1CCN(c2ccccn2)CC1 | i
